TEAD-YAP inh – TEAD-YAP interaction inhibition; HEK-TIYL cells, TEAD-Gal4/YAP UAS-luciferase luminescence; inhibition, % at 9.12 µM; actives 1.4% (n = 640,000); in the data active = inhibition above about 32%;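 also: 0% = median of test compound wells and 100% = reference inhibitor wells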
MITF primary – inhibitors of human MITF | O75030 | AlphaScreen MITF homodimerization, bead proximity signal | inhibition, % at 2.6 µM | actives 0.91% (n = 650,000) | AID 1259374; in the data active = inhibition above about 50%;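 also: 0% = vehicle wells with protein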
FBW7 activator – human FBW7 E3 ligase activation, primary screen. Q969H0. AlphaScreen FBW7–phospho-cyclin E peptide binding, activator screen. normalized activity (activation), % at 26.1 µM. actives 0.13% (n = 650,000); in the data active = normalized activity above about 1.9%;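 also: purified mutant Fbw7 with reduced substrate affinity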
GPR151 ag – activators of human GPR151; Q8TDV0; PathHunter beta-arrestin GPR151 cells, luminescence; activation, % at 11.2 µM; actives 1% (n = 650,000); AID 1508602; in the data active = activation above about 4.9%;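 also: 0% = median of compound wells and 100% = cells with positive control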
Target sequence (Q8TDV0 whole entry, looked up): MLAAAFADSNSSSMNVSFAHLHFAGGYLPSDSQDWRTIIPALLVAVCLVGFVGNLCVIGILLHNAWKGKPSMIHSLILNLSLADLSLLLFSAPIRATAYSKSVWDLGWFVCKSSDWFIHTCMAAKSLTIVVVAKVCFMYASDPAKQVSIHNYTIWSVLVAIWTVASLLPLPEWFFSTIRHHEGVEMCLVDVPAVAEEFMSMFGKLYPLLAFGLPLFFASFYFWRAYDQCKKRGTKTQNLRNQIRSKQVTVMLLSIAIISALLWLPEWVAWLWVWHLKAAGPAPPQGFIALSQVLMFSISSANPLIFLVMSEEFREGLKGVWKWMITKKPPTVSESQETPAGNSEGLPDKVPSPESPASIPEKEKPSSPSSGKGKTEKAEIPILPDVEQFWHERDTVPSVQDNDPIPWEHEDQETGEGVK
GPR151 confirm – human GPR151 activation, confirmation screen. shares compounds with GPR151 ag. GPR151 PathHunter beta-arrestin cells, luminescence, 90 min; % of EA-reagent control over plate median. activation, % at 11.2 µM. 6,700 tested, under 10 active;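 active = mean percent activation across replicates above the confirmation screen cutoff of 4.91%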
GPR119 ag – counter-screen for GPR151 activators: effect on human GPR119; actives 0.3% (n = 6,700); AID 1508611; GPR119 PathHunter beta-arrestin cells, luminescence, 90 min; 0 = compound-well median, 100 = enzyme-acceptor control; activation, % at 11.2 µM; shares compounds with GPR151 ag;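 active = mean percent activation in the counterscreen above 29.09%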;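 also: counterscreen on off-target GPR119 to flag nonselective hits from the GPR151 activator screen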
The depositor's hits bear a star; x = not tested or not shown; ! = not active in a repeat. Compounds with a hit are over-represented: about 3.5% of the library has one in this group of screens.

SMILES	TEAD-YAP inh	MITF primary	FBW7 activator	GPR151 ag	GPR151 confirm	GPR119 ag
COc1ccc(CNc2cc(C)nc(-c3ccccc3)n2)cc1	-5	4	0	-1	x	x
Clc1nn2cnnc2c2ccccc12	-2	0	0	6.9*	0	-7
COc1cc(NC(=O)c2cccc(-c3ccc(N4CCOCC4)nc3)c2)cc(OC)c1OC	-42	9	0	-2	x	x
CCOC(=O)CNS(=O)(=O)c1cc(-c2nnc(Nc3ccc(Br)cc3)c3ccccc23)ccc1C	-1	11	0	0	x	x
Cc1cccc(NS(=O)(=O)c2cn(C)c(=O)n(C)c2=O)c1	-6	-4	0	5.9*	1	12
O=C(Nc1cccc2ccccc12)N1CCOCCOCCN(C(=O)Nc2cccc3ccccc23)CCOCC1	-9	2	0	0	x	x
O=S(=O)(c1ccccc1)N1CCC(N2CCCCCC2)CC1	1	28	0	2	x	x
CCn1c(=O)c2c(nc3n2CCCN3c2ccc(Br)cc2)n(C)c1=O	1	2	0	0	x	x
Cc1cnc(C)c(-c2ccc(F)c3c2OC(CNC(=O)CCC2CCCC2)C3)n1 (stereo not given)	-8	-17	0	1	x	x
COc1ccccc1N1CCN(C2CCCN(C(=O)C3(C(N)=O)CC3)C2)CC1 (stereo not given)	-6	3	0	5.6*	0	4
OC(CNCC(O)c1ccccc1)c1ccccc1 (stereo not given)	8	17	0	-1	x	x
O=C1NC(=S)/C(=C\c2ccccc2F)S1	-1	9	0	7.2*	0	23
COc1cc2nc(Nc3ccc(N4CCOCC4)cc3)nc(Nc3ccccc3)c2cc1OC	6	8	0	2	x	x
COC(=O)c1cccc(S(=O)(=O)Nc2cccc([N+](=O)[O-])c2)c1	-4	4	0	0	x	x
CCN(CC)c1ccc(/C=C2\SC(=O)N(CC(=O)Nc3ccccc3F)C2=O)cc1	3	-6	0	-1	x	x
O=C1/C(=C/c2cc([N+](=O)[O-])ccc2O)Sc2ccccc21	0	17	0	0	x	x
CSc1ccc(CN2CCC(N3CCCCC3)CC2)cc1	-3	13	0	0	x	x
O=C(N/N=C/c1ccc(O)c(O)c1)c1ccc(NC(=O)c2ccccc2)cc1	-39	12	0	-1	x	x
CNC(=O)C1=C(C)NC(=S)NC1c1ccccc1OC (stereo not given)	2	2	0	9.5*	-1	-13
CCn1c(SCC(N)=O)nc2ccc(Br)cc2c1=O	-2	1	0	5.4*	0	-5
CC(C)(C)c1csc2ncc(C(=O)NCc3cccc(Cl)c3)c(=O)n12	-2	-1	0	0	x	x
Cc1ccc(CN[C@H]2C[C@H]3C(=O)N[C@@H](C(C)C)C(=O)N3C2)cc1	-13	11	0	-1	x	x
O=C(CCc1nnc(-c2ccc3c(c2)OCO3)o1)N1CCN(C2CCCC2)CC1	-1	-12	1	0	x	x
COCCN(CCOC)S(=O)(=O)c1ccc(C(=O)Nc2nc(-c3ccncc3)cs2)cc1	-3	-9	0	8.8*	1	13
Cc1oc(C)c(S(=O)(=O)NC(C)C)c1C(=O)NCc1ccco1	2	-2	0	7.1*	2	1
SMILES	TEAD-YAP inh	MITF primary	FBW7 activator	GPR151 ag	GPR151 confirm	GPR119 ag
Clc1ccc(CNC2CCN(Cc3ccccc3)CC2)cc1	7	-11	0	1	x	x
O=C(COc1ccc(Cl)cc1)Nc1ccccn1	49*	-20	0	9.2*	1	-51
Nc1cccc(-c2ncc(C(=O)NCCc3ccc(O)cc3)s2)c1	14	0	0	5.5*	0	-1
c1ccc(Cc2c[nH]c3ccccc23)cc1	16	6	0	5.3*	-1	5
N[C@@H]1CONC1=O	-6	-12	0	6.7*!	0	-7
COc1ccc(-c2cc(CC(=O)NC3CCCC3)no2)cc1OC	5	-13	0	1	x	x
Cc1ccc2nc(/C(C#N)=C\c3ccccc3OCC#N)[nH]c2c1	-28	10	0	5.1*	2	7
CNCCOc1cccc(OC(C)C)c1	-9	34	0	4.9*	0	-1
Cc1sc2nc(-c3ccccc3Cl)n(CC#N)c(=O)c2c1C	-15	-1	0	2	x	x
O=C(COc1ccccc1F)N1CCCCC1	-25	10	0	2	x	x
CC1Oc2nc3ccccc3cc2CN(Cc2ccc3c(c2)OCO3)C1=O (stereo not given)	-4	2	0	1	x	x
Cc1cccc(OCC(=O)Nc2ccc3nc(N4CCCCC4)cc(C)c3c2)c1	-3	-9	0	0	x	x
CN(C)S(=O)(=O)c1ccc(Cl)c(NC(=O)CN2CCNC(=O)C2)c1	-8	-14	0	5.2*	0	7
CCc1ccc(NS(=O)(=O)c2ccc3[nH]cc(C(=O)N4CCCCC4)c(=O)c3c2)cc1	-1	-5	0	0	x	x
C=CCNC(=O)CCN1C(=O)c2ccccc2C1=O	-4	-6	0	5.6*	2	1
C/C(O)=C\c1nc2ccccc2[nH]c1=O	7	12	0	6.9*	0	13
COc1ccccc1NS(=O)(=O)c1ccc(SC)cc1	2	4	0	6.3*	-1	0
CCOc1ccc(C(=O)NCC2CCCN2S(=O)(=O)c2ccccc2)cc1 (stereo not given)	-8	4	0	5.6*	0	-14
COc1cc(Br)c(/C=C(\C#N)c2nc3ccccc3[nH]2)cc1OC	-21	-7	1	1	x	x
COc1ccc(Cl)cc1C1=N/C(=C/c2cc(Br)cs2)C(=O)O1	7	3	0	0	x	x
O=C(Cc1cn(-c2ccc(Nc3ccccc3)nn2)c2ccccc12)NCc1nc2ccccc2[nH]1	-10	-1	0	5.3*	0	-6
CN1CCc2nc(SCc3ccc(Cl)c(Cl)c3)c(C#N)c(-c3cccs3)c2C1	4	2	0	0	x	x
O=C(COC(=O)CN1C(=O)c2cccc([N+](=O)[O-])c2C1=O)OCN1C(=O)c2ccccc2C1=O	-12	34	1	4.9*	0	4
CCC(NC(=O)Oc1cc(C)ccc1C(C)C)(C(F)(F)F)C(F)(F)F	8	1	0	0	x	x
COC(=O)C1=C(C)N(C)C(C)=C(C(=O)OC)C1c1ccc(F)c(Br)c1	4	3	0	5.2*	0	5
O=C(NCCc1ccc(O)cc1)c1csc(-c2cccs2)n1	-3	36	0	6.4*	0	5
c1ccc(C2=NCCCO2)cc1	9	-22	0	10*	1	-6
